# From PubChem BioAssay (NCATS)
# Results filed as inconclusive are left out. The source made the active and inactive calls. Unless noted, the call rests on the fitted dose curve; in most records, active means well fitted curve in the direction sought with a large enough effect; inconclusive means small, poorly fitted or top-dose-only effect, or another doubt; inactive means no such curve, though single readings can be large; an effect the other way counts as inactive or inconclusive.
# Tests used:
# [1] = target: Cytochrome P450 1A2 (Homo sapiens) (UniProt P05177); experiment: p450-cyp1a2 (AID 410; calls by dose curve; further: potency means the concentration at half of the fitted maximal effect;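 on activity change, negative = inhibition: -100% = full effect of reference inhibitor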)
# Chain of Cytochrome P450 1A2 (Homo sapiens) (P05177 whole entry, looked up): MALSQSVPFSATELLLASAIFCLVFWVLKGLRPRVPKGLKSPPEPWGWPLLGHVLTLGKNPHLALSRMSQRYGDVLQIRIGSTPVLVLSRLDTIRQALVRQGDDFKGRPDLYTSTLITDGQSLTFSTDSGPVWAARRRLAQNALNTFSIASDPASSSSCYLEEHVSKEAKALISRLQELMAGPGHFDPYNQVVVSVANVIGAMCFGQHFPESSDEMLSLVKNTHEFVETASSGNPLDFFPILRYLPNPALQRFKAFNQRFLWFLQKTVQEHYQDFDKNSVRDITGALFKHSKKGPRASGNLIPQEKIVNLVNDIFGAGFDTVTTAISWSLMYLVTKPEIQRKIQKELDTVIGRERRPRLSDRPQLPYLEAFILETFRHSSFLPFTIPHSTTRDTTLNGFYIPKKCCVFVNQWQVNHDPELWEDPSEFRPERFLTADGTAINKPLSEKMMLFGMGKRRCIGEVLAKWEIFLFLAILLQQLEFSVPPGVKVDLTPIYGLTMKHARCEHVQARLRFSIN
# How it was run: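 Human CYP1A2 (20nM) demethylated Luciferin-ME at its Km (100uM) in 100mM KPO4. After 10 min compound preincubation, NADPH regeneration ran the reaction 60 min at room temperature. Luciferin was read by luminescence, normalized to 57 uM furafylline.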
# [2] = NFAT Signaling Pathway (AID 444; active means well fitted curve in either direction with a large enough effect, not every such curve was filed as active;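 further: carbachol stimulus at about its EC50 of 1 µM final; on the % scale 0 is the no-effect control and ±100 the full control effect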); settings: Jurkat NFAT-bla M1, carbachol, beta-lactamase ratio, 5 h; at 7.69 µM (top of the series) unless noted
# How it was run: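 Jurkat cells carrying an NFAT-driven β-lactamase reporter and co-transfected muscarinic M1 receptor were treated with compound plus carbachol (1 uM final, an EC50 level) for 5 h at 37 °C. CCF4 loading followed for 1 h at RT; 460/530 nm ratio gave %activity.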
# [3] = target: Glucocorticoid receptor (Homo sapiens) (UniProt P04150); experiment: GR-EFC Redistribution (AID 451; calls by dose curve; further: potency means the concentration at half of the fitted maximal effect); settings: CHO-K1 GR-EFC translocation, beta-gal luminescence, 2 h
# Chain of Glucocorticoid receptor (Homo sapiens) (P04150 whole entry, looked up, the tested form may be a part): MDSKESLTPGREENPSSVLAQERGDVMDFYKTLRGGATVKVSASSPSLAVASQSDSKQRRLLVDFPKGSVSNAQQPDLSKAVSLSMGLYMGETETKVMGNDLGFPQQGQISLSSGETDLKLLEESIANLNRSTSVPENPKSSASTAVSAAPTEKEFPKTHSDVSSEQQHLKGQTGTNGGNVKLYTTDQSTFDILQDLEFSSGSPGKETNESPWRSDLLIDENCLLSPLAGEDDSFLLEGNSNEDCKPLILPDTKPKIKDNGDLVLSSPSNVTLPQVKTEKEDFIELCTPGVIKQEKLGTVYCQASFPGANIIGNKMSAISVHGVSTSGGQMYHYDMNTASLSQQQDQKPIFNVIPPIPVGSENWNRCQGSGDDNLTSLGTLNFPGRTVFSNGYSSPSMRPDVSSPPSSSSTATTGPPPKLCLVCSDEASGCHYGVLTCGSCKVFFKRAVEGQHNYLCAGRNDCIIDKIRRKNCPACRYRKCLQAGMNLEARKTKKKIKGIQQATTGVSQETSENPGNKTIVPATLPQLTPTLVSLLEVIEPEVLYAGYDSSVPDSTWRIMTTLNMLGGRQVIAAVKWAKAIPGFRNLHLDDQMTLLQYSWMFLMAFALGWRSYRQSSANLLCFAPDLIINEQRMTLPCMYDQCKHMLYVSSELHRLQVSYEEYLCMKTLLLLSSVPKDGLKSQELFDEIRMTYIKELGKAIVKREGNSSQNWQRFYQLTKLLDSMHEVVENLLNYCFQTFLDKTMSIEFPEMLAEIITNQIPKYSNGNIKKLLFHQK
# How it was run: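 CHO-K1 cells stably expressing nuclear-localized β-gal enzyme acceptor and GR fused C-terminally to the enzyme donor fragment; ligand-driven nuclear translocation restores β-gal by complementation. Compounds titrated up to 46 uM final, 2 h at 37 °C; luminescence read.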
# [4] = target: Mitogen-activated protein kinase 10 (Mus musculus) (UniProt Q61831); experiment: JNK3 AlphaScreen Assay (AID 530; active means well fitted curve in either direction with a large enough effect, not every such curve was filed as active;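 further: kinase came from lysate of stimulated human HepG2 cells; signal reports phosphorylation of biotinylated GST-cJun 1-79 at Ser73 with 10 µM ATP; on the % scale 0 is the no-effect control and ±100 the full control effect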)
# How it was run: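 JNK3 came from HepG2 lysates pre-activated with IL-1beta and TNF-alpha and phosphorylated biotinylated GST-cJun (1-79) at 10 uM ATP, pH 7.6, room temperature. Compounds were titrated. AlphaScreen signal used anti-phospho-cJun (Ser73) antibody.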
# [5] = target: 3',5'-cyclic-AMP phosphodiesterase 4B (Homo sapiens) (UniProt Q07343); experiment: qHTS Assay for Inhibitors of PDE-IV (AID 607; active means well fitted activation curve with a large enough effect in the main read-out, with a control signal flat, not every such curve was filed as active; further: % of control where 0% means no effect)
# Chain of 3',5'-cyclic-AMP phosphodiesterase 4B (Homo sapiens) (Q07343 whole entry, looked up): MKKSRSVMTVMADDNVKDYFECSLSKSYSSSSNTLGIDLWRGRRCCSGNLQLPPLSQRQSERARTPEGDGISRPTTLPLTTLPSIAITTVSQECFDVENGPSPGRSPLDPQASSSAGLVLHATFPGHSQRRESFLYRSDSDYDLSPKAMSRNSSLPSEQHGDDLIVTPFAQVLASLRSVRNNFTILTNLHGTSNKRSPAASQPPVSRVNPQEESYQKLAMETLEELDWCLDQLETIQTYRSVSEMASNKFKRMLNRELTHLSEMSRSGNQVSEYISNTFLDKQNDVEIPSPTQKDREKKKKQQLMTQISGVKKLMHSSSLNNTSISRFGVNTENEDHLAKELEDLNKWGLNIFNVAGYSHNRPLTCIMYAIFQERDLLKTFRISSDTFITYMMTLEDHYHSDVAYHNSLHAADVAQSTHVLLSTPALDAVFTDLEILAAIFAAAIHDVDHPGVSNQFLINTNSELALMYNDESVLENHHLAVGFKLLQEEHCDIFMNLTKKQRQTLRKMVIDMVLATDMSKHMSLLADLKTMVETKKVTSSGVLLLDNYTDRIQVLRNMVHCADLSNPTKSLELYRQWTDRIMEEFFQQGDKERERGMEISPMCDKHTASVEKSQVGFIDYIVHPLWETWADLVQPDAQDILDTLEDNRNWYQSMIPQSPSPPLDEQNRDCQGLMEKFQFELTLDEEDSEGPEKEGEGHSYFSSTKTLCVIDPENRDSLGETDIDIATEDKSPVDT
# How it was run: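 HEK293 ACTOne cells with CNG channel (1000/well), endogenous PDE4; membrane potential dye, compounds up to 22.9 uM final. Fluorescence Ex 535/Em 590; RO 20-1724 (100 uM final) as reference.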
# [6] = qHTS Assay for Lipid Storage Modulators (AID 1519; calls by dose curve); settings: Drosophila S3 cells, BODIPY lipid droplet/cell ratio, laser cytometry, cells loaded with oleic acid; for activity change, negative = inhibition: at 57.5 µM (top of the series)
# How it was run: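 Cells seeded at 5,000 per well were treated with compounds over a concentration series and loaded with oleic acid (400 uM, as added). Lipid droplet fluorescence (488 nm excitation, 500-530 nm channel) was read by laser-scanning cytometry and normalized to 20 uM Triacsin C.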
# [7] = target: Dual specificity protein kinase CLK4 (Homo sapiens) (UniProt Q9HAZ1); experiment: qHTS Assay for Inhibitors of CDC-like Kinase 4 (Kinase-Glo Assay) (AID 1770); further: on the % scale 0 is the no-effect control and ±100 the full control effect; nearly all actives have a fitted effect of over 65% in size
# Chain of Dual specificity protein kinase CLK4 (Homo sapiens) (Q9HAZ1 whole entry, looked up): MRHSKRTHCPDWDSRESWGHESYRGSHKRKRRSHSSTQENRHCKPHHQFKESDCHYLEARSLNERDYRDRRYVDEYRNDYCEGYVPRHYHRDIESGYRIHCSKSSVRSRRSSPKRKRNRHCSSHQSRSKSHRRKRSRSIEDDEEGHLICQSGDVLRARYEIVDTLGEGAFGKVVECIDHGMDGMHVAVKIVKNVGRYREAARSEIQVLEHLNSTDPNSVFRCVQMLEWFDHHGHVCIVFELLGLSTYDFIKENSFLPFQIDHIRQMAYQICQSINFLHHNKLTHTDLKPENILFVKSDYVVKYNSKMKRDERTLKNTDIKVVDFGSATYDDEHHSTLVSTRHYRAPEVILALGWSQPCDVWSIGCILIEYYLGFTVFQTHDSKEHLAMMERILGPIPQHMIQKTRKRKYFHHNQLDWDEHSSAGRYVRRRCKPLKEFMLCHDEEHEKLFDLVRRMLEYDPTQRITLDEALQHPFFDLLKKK
# How it was run: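 25 nM Clk4 with 100 uM RS repeat peptide and 1 uM ATP (final) in Tris pH7.5, 10 mM MgCl2, 4.5 h at room temperature. Remaining ATP measured by Kinase-Glo luciferase luminescence.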
# [8] = target: Dual specificity protein kinase CLK4 (Homo sapiens) (UniProt Q9HAZ1); experiment: qHTS Assay for Inhibitors of CDC-like Kinase 4 (ADP-Glo Assay) (AID 1771); further: on the % scale 0 is the no-effect control and ±100 the full control effect; nearly all actives have a fitted effect of over 70% in size
# How it was run: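 Clk4 (25 nM) was incubated 1 hr at room temperature with 100 uM RS repeat peptide and 1 uM ATP in buffer with 2 mM MgCl2, 0.5 mM EGTA, 2.5 mM DTT. ADP formed was quantified by ADP-Glo luminescence.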
# [9] = target: Dual specificity protein kinase CLK4 (Homo sapiens) (UniProt Q9HAZ1); experiment: qHTS Assay for Inhibitors of CDC-like Kinase 4 (ADP-FP Assay) (AID 1795);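 further: recombinant human CLK4 phosphorylating RS repeat peptide at 1 µM ATP; on the % scale 0 is the no-effect control and ±100 the full control effect; nearly all actives have a fitted effect of over 60% in size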
# How it was run: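 Recombinant Clk4 (6.25 nM) phosphorylated 100 uM RS repeat peptide with 1 uM ATP in 25 mM Tris pH 7.5, 10 mM MgCl2, 0.5 mM EGTA, 2.5 mM DTT, 0.01% Triton X-100 for 1 h. ADP was detected by Transcreener ADP2 competitive fluorescence polarization after 30 min at room temperature.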
# [10] = Primary qHTS for small molecule stabilizers of the endoplasmic reticulum resident proteome: Secreted ER Calcium Modulated Protein (SERCaMP) assay (AID 1508630); further: on the % scale 0 is the no-effect control and ±100 the full control effect
# How it was run: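 GLuc-SERCaMP-expressing SH-SY5Y cells, pretreated 16 h with compound, are challenged with thapsigargin to empty ER calcium stores; after 4 h, coelenterazine is added directly to the medium and luminescence is imaged.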
# [11] = target: Rap guanine nucleotide exchange factor 3 (Homo sapiens) (UniProt O95398); experiment: Confirmatory qHTS for agonist of cAMP-regulated guanine nucleotide exchange factor 3 (EPAC1) (AID 1645881);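 further: EPAC1 catalysed release of BODIPY-GDP from Rap1B seen as fluorescence loss; 100% = effect of cAMP agonist control; nearly all actives have a fitted effect of over 75% in size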
# Chain of Rap guanine nucleotide exchange factor 3 (Homo sapiens) (O95398 whole entry, looked up): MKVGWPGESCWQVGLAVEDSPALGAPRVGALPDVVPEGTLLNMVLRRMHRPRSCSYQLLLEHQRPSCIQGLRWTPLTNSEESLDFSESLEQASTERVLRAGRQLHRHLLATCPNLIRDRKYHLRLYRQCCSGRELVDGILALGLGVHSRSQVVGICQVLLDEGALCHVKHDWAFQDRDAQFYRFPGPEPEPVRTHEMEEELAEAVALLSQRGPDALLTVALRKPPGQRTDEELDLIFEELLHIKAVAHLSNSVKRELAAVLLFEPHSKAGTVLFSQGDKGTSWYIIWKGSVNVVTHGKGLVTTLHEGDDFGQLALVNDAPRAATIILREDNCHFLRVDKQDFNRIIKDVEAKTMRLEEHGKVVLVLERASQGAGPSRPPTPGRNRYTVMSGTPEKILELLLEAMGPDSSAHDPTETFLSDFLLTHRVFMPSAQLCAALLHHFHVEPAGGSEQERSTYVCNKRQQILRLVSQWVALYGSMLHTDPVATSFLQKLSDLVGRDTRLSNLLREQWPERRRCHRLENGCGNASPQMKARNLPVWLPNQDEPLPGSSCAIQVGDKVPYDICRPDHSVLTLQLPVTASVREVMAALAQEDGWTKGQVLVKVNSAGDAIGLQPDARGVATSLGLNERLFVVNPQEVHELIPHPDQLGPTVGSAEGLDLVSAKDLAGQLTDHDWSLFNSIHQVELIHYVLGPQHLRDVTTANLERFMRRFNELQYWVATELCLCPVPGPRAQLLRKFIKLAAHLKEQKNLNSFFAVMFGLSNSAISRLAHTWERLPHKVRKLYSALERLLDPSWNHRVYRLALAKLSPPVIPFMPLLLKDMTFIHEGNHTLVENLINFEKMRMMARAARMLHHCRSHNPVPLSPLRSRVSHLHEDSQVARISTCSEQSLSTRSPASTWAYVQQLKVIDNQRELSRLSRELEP
# [12] = target: Lysosomal acid glucosylceramidase (Homo sapiens) (UniProt P04062); experiment: Glucocerebrosidase-p2 (AID 348; in the data active means potency below about 10 µM; further: potency means the concentration at half of the fitted maximal effect); settings: purified GBA, blue fluorogenic substrate, 40 min
# Chain of Lysosomal acid glucosylceramidase (Homo sapiens) (P04062 whole entry, looked up): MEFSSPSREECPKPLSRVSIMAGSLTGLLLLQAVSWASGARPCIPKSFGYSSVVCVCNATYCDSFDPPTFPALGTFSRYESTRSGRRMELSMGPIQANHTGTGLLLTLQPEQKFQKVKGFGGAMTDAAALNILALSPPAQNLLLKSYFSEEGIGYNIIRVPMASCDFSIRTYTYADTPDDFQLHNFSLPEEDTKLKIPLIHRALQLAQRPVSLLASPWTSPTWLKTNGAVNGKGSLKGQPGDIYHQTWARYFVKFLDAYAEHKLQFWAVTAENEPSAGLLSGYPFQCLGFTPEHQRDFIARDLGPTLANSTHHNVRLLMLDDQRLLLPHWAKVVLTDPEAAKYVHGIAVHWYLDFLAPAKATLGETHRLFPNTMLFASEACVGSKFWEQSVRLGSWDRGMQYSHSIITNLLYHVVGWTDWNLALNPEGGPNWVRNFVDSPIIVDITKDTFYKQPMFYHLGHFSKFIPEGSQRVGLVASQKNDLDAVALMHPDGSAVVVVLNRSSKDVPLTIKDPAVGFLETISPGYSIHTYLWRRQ
# How it was run: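 Compounds titrated from 0.6 nM upwards against 0.2 nM enzyme in pH 5.9 citric acid/KH2PO4, taurocholate, tween-20; blue fluorogenic substrate 80 uM, 40 min room temperature, stopped and read Ex 365/Em 440 for AC50.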
# [13] = AP1 Signaling Pathway (AID 357; active means well fitted curve in either direction with a large enough effect, not every such curve was filed as active; further: on the % scale 0 is the no-effect control and ±100 the full control effect); settings: ME-180 AP-1-bla reporter, EGF-induced, beta-lactamase ratio, 5 h; at 7.69 µM (top of the series) unless noted
# How it was run: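 AP-1-bla ME-180 cells with beta-lactamase reporter under AP-1 response element, stimulated with EC50 EGF; compounds titrated, 5 hours at 37 degrees Celsius. CCF4 read at 460/530 nm ratio; positive and negative modulators judged by AC50.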
# [14] = Stat Signaling Pathway (AID 446; active means well fitted curve in either direction with a large enough effect, not every such curve was filed as active); settings: ME-180 SIE beta-lactamase reporter, IL-6 stimulated, 5 h; at 7.69 µM (top of the series) unless noted
# How it was run: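 ME-180 cells carrying a SIE-driven beta-lactamase reporter are stimulated with 40 pM IL-6 for 5 h at 37C in the presence of compound. The 460/530 nm FRET substrate ratio is read after 2.5 h at RT. Data are normalised to 300 pM IL-6 and to 125 nM JAK inhibitor controls.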
# [15] = target: Glucocorticoid receptor (Homo sapiens) (UniProt P04150); experiment: GR-GFP Redistribution (AID 450;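 active means compounds whose dose series gives a full or clear partial fitted curve of increased nuclear translocation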; further: potency means the concentration at half of the fitted maximal effect); settings: U2OS GR-GFP nuclear translocation, laser cytometry, 2 h
# [16] = target: Cytochrome P450 3A4 (Homo sapiens) (UniProt P08684); experiment: qHTS Assay for Activators of Cytochrome P450 3A4 (AID 885); further: nearly all actives have a fitted effect of over 65% in size
# How it was run: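 Human CYP3A4 (20 nM) with Luciferin-PPXE at 25 uM (its KM) in 200 mM KPO4; 10 min compound preincubation, then NADPH regeneration and 60 min reaction at RT. Luciferin read by luminescence; normalized to 57 uM ketoconazole full inhibition.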
# [17] = target: Ubiquitin carboxyl-terminal hydrolase 1 (Homo sapiens) (UniProt O94782); experiment: Inhibitors of USP1/UAF1: Pilot qHTS (AID 504865);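 further: rhodamine fluorescence freed from ubiquitin-rhodamine substrate followed over time; top concentration of the series differs between compounds; on the % scale 0 is the no-effect control and ±100 the full control effect; nearly all actives have a fitted effect of over 35% in size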
# Chain of Ubiquitin carboxyl-terminal hydrolase 1 (Homo sapiens) (O94782 whole entry, looked up): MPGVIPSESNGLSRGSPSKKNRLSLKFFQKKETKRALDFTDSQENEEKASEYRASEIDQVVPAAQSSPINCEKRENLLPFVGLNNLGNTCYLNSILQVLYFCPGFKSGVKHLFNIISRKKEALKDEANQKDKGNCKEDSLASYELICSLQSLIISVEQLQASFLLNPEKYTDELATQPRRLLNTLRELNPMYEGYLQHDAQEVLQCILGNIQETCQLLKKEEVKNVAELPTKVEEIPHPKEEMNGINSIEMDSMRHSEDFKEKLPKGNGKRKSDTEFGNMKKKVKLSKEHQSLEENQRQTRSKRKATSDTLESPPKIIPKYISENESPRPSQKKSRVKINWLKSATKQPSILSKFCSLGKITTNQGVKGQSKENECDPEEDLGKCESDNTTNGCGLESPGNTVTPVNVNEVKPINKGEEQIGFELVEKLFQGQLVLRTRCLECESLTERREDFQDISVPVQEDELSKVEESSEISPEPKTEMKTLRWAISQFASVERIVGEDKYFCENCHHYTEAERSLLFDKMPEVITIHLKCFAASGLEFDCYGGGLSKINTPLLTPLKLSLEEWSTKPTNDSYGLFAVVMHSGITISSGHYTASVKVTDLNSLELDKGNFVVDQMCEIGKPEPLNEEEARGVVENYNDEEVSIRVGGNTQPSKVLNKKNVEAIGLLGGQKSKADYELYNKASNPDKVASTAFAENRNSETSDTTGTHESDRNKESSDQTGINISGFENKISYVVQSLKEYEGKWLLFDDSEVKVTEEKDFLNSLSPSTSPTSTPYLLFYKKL
# How it was run: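 USP1/UAF1 complex at 1 nM preincubated 15 min at room temperature with compound, then Ub-Rho substrate added at 150 nM final. Fluorescence (480/540 nm) read kinetically in 50 mM HEPES pH 7.8, 0.5 mM EDTA, 1 mM TCEP, 0.1 mg/ml BSA, 0.01% Tween-20.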
# [18] = target: Rap guanine nucleotide exchange factor 3 (Homo sapiens) (UniProt O95398); experiment: Confirmatory qHTS for antagonist of cAMP-regulated guanine nucleotide exchange factor 3 (EPAC1) (AID 1645880);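 further: plate controls were DMSO only for no effect and full effect of the ATA control for full effect; nearly all actives have a fitted effect of over 55% in size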
# How it was run: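 Nucleotide exchange uses 100 nM EPAC1, 250 nM RAP1B-BODIPY-GDP and 50 uM GDP, with compounds in a concentration-titration series. After 5 min at room temperature, fluorescence (480 nm ex/540 nm em) is read every 5 min for 30 min. Data are normalized to control ATA and DMSO.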
# [19] = target: Rap guanine nucleotide exchange factor 4 (Homo sapiens) (UniProt Q8WZA2); experiment: Confirmatory qHTS for agonist of cAMP-regulated guanine nucleotide exchange factor 4 (EPAC2) (AID 1645884);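 further: nucleotide exchange releases bodipy-GDP from Rap1 and this lowers its fluorescence; on the % scale 0 is the no-effect control and ±100 the full control effect; nearly all actives have a fitted effect of over 65% in size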
# [20] = measured here: cell count channel max response
# [21] = measured here: lipid channel max response
structure (smiles),measurement,setting,value
COc1ccc(-c2nc3cnc(N4CCNCC4)nc3n(Cc3cccs3)c2=O)cc1,Potency,[1],3.98 µM (active)
same,"activity change, negative = inhibition",[2],182% [activator] (active)
same,Potency,[3],> 46 µM (inactive)
same,outcome,[4],inactive
same,Potency,[5],inactive
same,"activity change, negative = inhibition",[6],1.49% (inactive)
same,max response,[6]; [20],7.67%
same,max response,[6]; [21],6.52%
same,Potency,[7],inactive
same,Potency,[8],inactive
same,Potency,[9],inactive
same,Potency,[10],inactive
same,outcome,[11],inactive
Cc1cccc(CNc2nc(-c3ccc4c(c3)OCO4)nc3ccccc23)c1,Potency,[12],> 11.4 µM (inactive)
same,"activity change, negative = inhibition",[13],-27.3% (inactive)
same,Potency,[1],0.631 µM (active)
same,"activity, negative = inhibition",[14],-19.3% (inactive)
same,Potency,[15],> 46 µM (inactive)
same,Potency,[3],> 46 µM (inactive)
same,outcome,[4],inactive
same,Potency,[16],inactive
same,"activity change, negative = inhibition",[6],-7.8% (inactive)
same,max response,[6]; [20],-19.2%
same,max response,[6]; [21],-24.8%
same,Potency,[7],inactive
same,Potency,[8],inactive
same,Potency,[9],inactive
same,Potency,[17],inactive
same,Potency,[10],inactive
same,Potency,[18],inactive
same,outcome,[11],inactive
same,outcome,[19],inactive
N#CCCn1c(=O)c(-c2cccc(C#N)c2)nc2cnc(N3CCOCC3)nc21,Potency,[12],> 11.4 µM (inactive)
same,"activity change, negative = inhibition",[13],2.97% (inactive)
same,Potency,[1],15.8 µM (active)
same,"activity change, negative = inhibition",[2],6.22% (inactive)
same,"activity, negative = inhibition",[14],11.4% (inactive)
same,Potency,[15],> 9.22 µM (inactive)
same,Potency,[3],> 46 µM (inactive)
same,outcome,[4],inactive
same,Potency,[5],inactive
same,Potency,[16],inactive
same,"activity change, negative = inhibition",[6],-2% (inactive)
same,max response,[6]; [20],13.8%
same,max response,[6]; [21],7.79%
same,Potency,[7],inactive
same,Potency,[8],inactive
same,Potency,[9],inactive
same,Potency,[17],inactive
same,Potency,[10],inactive
COc1ncc2nc(-c3cc(F)cc(F)c3)c(=O)n(C)c2n1,Potency,[12],> 11.4 µM (inactive)
same,"activity change, negative = inhibition",[13],-19.2% (inactive)
same,Potency,[1],2 µM (active)
same,"activity change, negative = inhibition",[2],-1.78% (inactive)
same,"activity, negative = inhibition",[14],-3.71% (inactive)
same,Potency,[15],> 9.22 µM (inactive)
same,Potency,[3],> 46 µM (inactive)
same,outcome,[4],inactive
same,Potency,[5],inactive
same,"activity change, negative = inhibition",[6],5.28% (inactive)
same,max response,[6]; [20],24.3%
same,max response,[6]; [21],28.7%
same,Potency,[7],inactive
same,Potency,[8],inactive
same,Potency,[9],inactive
same,Potency,[10],inactive
CN(C)c1ncc2nc(-c3cccc(C#N)c3)c(=O)n(CCC#N)c2n1,Potency,[12],> 11.4 µM (inactive)
same,"activity change, negative = inhibition",[13],-2.98% (inactive)
same,Potency,[1],inactive
same,"activity change, negative = inhibition",[2],4.07% (inactive)
same,"activity, negative = inhibition",[14],-8.5% (inactive)
same,Potency,[15],> 9.22 µM (inactive)
same,Potency,[3],> 46 µM (inactive)
same,outcome,[4],inactive
same,Potency,[5],inactive
same,"activity change, negative = inhibition",[6],1.84% (inactive)
same,max response,[6]; [20],5.81%
same,max response,[6]; [21],7.25%
same,Potency,[7],inactive
same,Potency,[8],inactive
same,Potency,[9],inactive
same,Potency,[17],inactive
same,Potency,[10],inactive
